# Records with an inconclusive call do not appear. Entries that show only a call come without a potency. A number with no mark means an inactive call. Calls of active or inactive are those of the source. The call rests on the fitted dose curve; in most records, active means well fitted curve in the direction sought with a large enough effect; inconclusive means small, poorly fitted or top-dose-only effect, or another doubt; inactive means no such curve, though single readings can be large; an effect the other way counts as inactive or inconclusive.
# Experiments:
# [1] = molecular target: Aldehyde dehydrogenase, mitochondrial (Homo sapiens) (UniProt P05091); test: qHTS for Inhibitors of the Aldehyde Dehydrogenase Family (ALDH2) Primary screen (AID 2061308); further: nearly all actives have a fitted effect of over 55% in size
# [2] = molecular target: Retinaldehyde dehydrogenase 3 (Homo sapiens) (UniProt P47895); test: qHTS for Inhibitors of the Aldehyde Dehydrogenase Family (ALDH1A3) Primary screen (AID 2061315)
# [3] = BET inhibitor-based combinations targeting novel dependencies in MECOM-rearranged (r) AML: OCI-AML3 cell line (AID 2202232); conditions: Potency: OCI-AML3 viability; further: nearly all actives have a fitted effect of over 35% in size; further: potency means the concentration at half of the fitted maximal effect
# Outline: (§1)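 Readout: CellTiter-Glo luminescence. Exposure: 48 h, 11 concentrations, 500 cells/well. Metric: AUC and within-line Z-AUC after DMSO/empty-well normalization.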
# [4] = BET inhibitor-based combinations targeting novel dependencies in MECOM-rearranged (r) AML: MV-4-11 cell line (AID 2202233); further: nearly all actives have a fitted effect of over 45% in size; further: potency means the concentration at half of the fitted maximal effect
# Outline: (§2)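 Seeding density was 500 cells/well, and drug exposure lasted 48 hr under standard culture conditions. Read-out used CellTiter-Glo reagent with a 15 min room-temperature incubation before luminescence measurement; AUC and Z-AUC summarize the normalized responses.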
# [5] = BET inhibitor-based combinations targeting novel dependencies in MECOM-rearranged (r) AML: HNT-34 cell line (AID 2202234); further: nearly all actives have a fitted effect of over 35% in size; further: potency means the concentration at half of the fitted maximal effect
# Outline: as §2
# [6] = BET inhibitor-based combinations targeting novel dependencies in MECOM-rearranged (r) AML: AML-191 cell line (AID 2202236; further: nearly all actives have a fitted effect of over 35% in size; further: potency means the concentration at half of the fitted maximal effect)
# Outline: as §1
# [7] = BET inhibitor-based combinations targeting novel dependencies in MECOM-rearranged (r) AML: UCSD-AML1 cell line (AID 2202235); further: nearly all actives have a fitted effect of over 40% in size; further: potency means the concentration at half of the fitted maximal effect
# Outline: as §2
# [8] = BET inhibitor-based combinations targeting novel dependencies in MECOM-rearranged (r) AML: SET-2 cell line (AID 2202231); conditions: SET-2 AML cells viability, CellTiter-Glo luminescence, 48 h; viability: hits give low values, concentration not given here; further: nearly all actives have a fitted effect of over 35% in size; further: potency means the concentration at half of the fitted maximal effect
# Outline: as §1
# [9] = BET inhibitor-based combinations targeting novel dependencies in MECOM-rearranged (r) AML: AML-194 cell line (AID 2202237; further: nearly all actives have a fitted effect of over 40% in size; further: potency means the concentration at half of the fitted maximal effect)
# Outline: as §1
# [10] = molecular target: Retinal dehydrogenase 2 (Homo sapiens) (UniProt O94788); test: qHTS for Inhibitors of the Aldehyde Dehydrogenase Family (ALDH1A2) Confirmation screens (AID 2061314); further: potency means the concentration at half of the fitted maximal effect; nearly all actives have a fitted effect of over 65% in size
# [11] = molecular target: Aldehyde dehydrogenase 1A1 (Homo sapiens) (UniProt P00352); test: qHTS for Inhibitors of the Aldehyde Dehydrogenase Family (ALDH1A1) Confirmatory screens (AID 2061316); further: potency means the concentration at half of the fitted maximal effect; nearly all actives have a fitted effect of over 65% in size
# [12] = molecular target: Retinaldehyde dehydrogenase 3 (Homo sapiens) (UniProt P47895); test: qHTS for Inhibitors of the Aldehyde Dehydrogenase Family (ALDH1A3) Confirmatory screens (AID 2061311); further: potency means the concentration at half of the fitted maximal effect; nearly all actives have a fitted effect of over 60% in size
smiles,measurement,setting,value
Cc1nn(Cc2ccccc2Cl)c(C)c1CN(C)CC(O)COc1ccc(Cl)cc1 (configuration not stated),Potency,[1],inactive
same,Potency,[2],inactive
same,Potency,[3],16.6 µM (active)
same,Potency,[4],20.9 µM (active)
same,Potency,[5],20.9 µM (active)
same,Potency,[6],23.5 µM (active)
COc1cc(Nc2ncc3c(n2)-c2ccc(Cl)cc2C(c2c(F)cccc2OC)=NC3)ccc1C(=O)O,Potency,[1],inactive
same,Potency,[2],inactive
same,Potency,[4],0.0833 µM (active)
same,Potency,[5],1.18 µM (active)
same,Potency,[7],0.059 µM (active)
Cc1nc2c(-c3cnc(N)nc3)nc(N3CCOCC3)nc2n1C(C)C,Potency,[1],inactive
same,Potency,[2],inactive
same,Potency,[4],0.296 µM (active)
same,Potency,[5],0.525 µM (active)
CC1(C)[C@@H](O)CC[C@]2(C)[C@H]3C(=O)C=C4[C@@H]5C[C@@](C)(C(=O)O)CC[C@]5(C)CC[C@@]4(C)[C@]3(C)CC[C@@H]12,Potency,[1],inactive
same,Potency,[2],inactive
same,viability,[8],112%
same,Potency,[3],inactive
same,Potency,[4],inactive
same,Potency,[5],inactive
same,Potency,[7],inactive
same,Potency,[9],inactive
Nc1ccc(-c2ccc3ncc4ccc(=O)n(-c5cccc(C(F)(F)F)c5)c4c3c2)cn1,Potency,[1],inactive
same,Potency,[2],inactive
same,Potency,[8],0.105 µM (active)
same,Potency,[3],0.166 µM (active)
same,Potency,[4],0.0833 µM (active)
same,Potency,[5],0.059 µM (active)
same,Potency,[7],0.0263 µM (active)
same,Potency,[9],0.0417 µM (active)
Cc1cc(Nc2nc(NC(C)c3ncc(F)cn3)ncc2Cl)n[nH]1 (configuration not stated),Potency,[1],inactive
same,Potency,[2],inactive
O=C(O)c1ccc(-n2cccc2/C=C2\SC(=O)N(Cc3ccc(Cl)cc3)C2=O)cc1,Potency,[10],17.8 µM (active)
same,Potency,[2],inactive
same,Potency,[11],4 µM (active)
COc1ccccc1NC(=O)Nc1ccc2ccccc2c1,Potency,[2],inactive
COC[C@H](NC(=O)c1cnc(C)s1)C(=O)N[C@@H](COC)C(=O)N[C@@H](Cc1ccccc1)C(=O)[C@@]1(C)CO1,Potency,[8],0.166 µM (active)
same,Potency,[3],0.0934 µM (active)
same,Potency,[4],0.0833 µM (active)
same,Potency,[7],0.132 µM (active)
same,Potency,[6],0.186 µM (active)
same,Potency,[9],0.332 µM (active)
CC1=C(CC(=O)O)c2cc(F)ccc2C1=Cc1ccc(S(C)=O)cc1 (configuration not stated),Potency,[4],18.6 µM (active)
same,Potency,[5],18.6 µM (active)
same,Potency,[7],inactive
same,Potency,[9],inactive
CC(/C=C/C=C(\C)C(=O)O[C@@H]1O[C@H](CO[C@@H]2O[C@H](CO)[C@@H](O)[C@H](O)[C@H]2O)[C@@H](O)[C@H](O)[C@H]1O)=C\C=C\C=C(C)\C=C\C=C(/C)C(=O)O[C@@H]1C[C@](O)(C(=O)O)C[C@@H](O)[C@H]1OC(=O)/C=C/c1ccc(O)c(O)c1,Potency,[2],inactive
CC1CCC2(C(=O)O)CCC3(C)C(=CCC4C5(C)CCC(O)C(C)(CO)C5CCC43C)C2C1(C)O (configuration not stated),Potency,[2],inactive
CCc1cc(C(N)=S)ccn1,viability,[8],109%
same,Potency,[3],inactive
same,Potency,[4],inactive
same,Potency,[5],inactive
same,Potency,[7],inactive
same,Potency,[6],inactive
same,Potency,[9],inactive
CC(C)=C/C=C\[C@H](C)[C@H]1CC[C@]2(C)C[C@@H]3C(C)=CC(=O)C3/C(CO)=C\C[C@@H]12 (some centres not stated),Potency,[2],inactive
O=C1CSC(=O)N1C(CCc1ccncc1)COc1ccc(-c2cccc([N+](=O)[O-])c2)cc1 (configuration not stated),Potency,[4],16.6 µM (active)
same,Potency,[7],inactive
Cc1ccc(C(=O)Nc2ccc(CN3CCN(C)CC3)c(C(F)(F)F)c2)cc1C#Cc1cnc2cccnn12,Potency,[8],7.42 µM (active)
same,Potency,[3],1.86 µM (active)
same,Potency,[4],0.0263 µM (active)
same,Potency,[5],0.0083 µM (active)
same,Potency,[7],2.63 µM (active)
same,Potency,[6],0.934 µM (active)
same,Potency,[9],1.48 µM (active)
C[C@]12C=CC(=O)C=C1CC[C@@H]1[C@@H]2C(=O)C[C@@]2(C)[C@H]1CC[C@]2(O)C(=O)CO,viability,[8],109%
same,Potency,[3],inactive
same,Potency,[4],inactive
same,Potency,[5],inactive
same,Potency,[6],inactive
same,Potency,[9],inactive
N#Cc1cc(NC(=O)Nc2nnc(-c3ccncc3)s2)ccc1-c1cn[nH]c1,viability,[8],111%
same,Potency,[3],inactive
same,Potency,[4],inactive
same,Potency,[5],inactive
same,Potency,[7],inactive
same,Potency,[6],inactive
same,Potency,[9],inactive
Nc1[nH]c(=O)ncc1F,viability,[8],119%
same,Potency,[5],inactive
same,Potency,[7],inactive
same,Potency,[6],inactive
same,Potency,[9],inactive
COc1cc(OC)c(C(=O)CCCN2CCCC2)c(OC)c1,viability,[8],98%
same,Potency,[3],inactive
same,Potency,[4],inactive
same,Potency,[7],inactive
same,Potency,[6],inactive
same,Potency,[9],inactive
COc1cc(C(C)C)c(Oc2cnc(NC(CO)CO)nc2N)cc1I,viability,[8],99.2%
same,Potency,[3],inactive
same,Potency,[7],inactive
same,Potency,[9],inactive
COC(=O)C1=C(C)NC(C)=C(C(=O)OCCCN2CCC(c3ccccc3)(c3ccccc3)CC2)C1c1cccc([N+](=O)[O-])c1 (configuration not stated),Potency,[8],18.6 µM (active)
same,Potency,[3],29.5 µM (active)
same,Potency,[4],10.5 µM (active)
same,Potency,[5],18.6 µM (active)
same,Potency,[6],26.3 µM (active)
same,Potency,[9],20.9 µM (active)
c1ccc(CNc2nc(NCc3ccccc3)c3ccccc3n2)cc1,Potency,[8],16.6 µM (active)
same,Potency,[3],18.6 µM (active)
same,Potency,[4],9.34 µM (active)
same,Potency,[5],9.34 µM (active)
same,Potency,[7],8.33 µM (active)
same,Potency,[6],9.34 µM (active)
same,Potency,[9],9.34 µM (active)
C/C=C/C=C/C(CC(=O)O)Nc1ccc(C=O)cc1 (configuration not stated),Potency,[12],12.7 µM (active)
same,Potency,[2],inactive
same,Potency,[11],2.01 µM (active)
CC(C)(C)NC(=O)[C@H]1CC[C@H]2[C@@H]3CC[C@H]4NC(=O)C=C[C@]4(C)[C@H]3CC[C@]12C,viability,[8],98.4%
same,Potency,[3],inactive
same,Potency,[5],inactive
same,Potency,[7],inactive
same,Potency,[6],inactive
same,Potency,[9],inactive
CC1(CN2CCC(n3c(=O)[nH]c4ccccc43)CC2)OCc2ccccc2-n2cccc21 (configuration not stated),Potency,[4],14.8 µM (active)

# From PubChem BioAssay (NCATS)
